Reference: PubChem BioAssay AID1159580 (chemical genetic matrix, 2015)
Values joined by “and” are separate entries in the source; they are usually repeats but may differ in a detail not shown here. Identical values can stand only once. Hit rate of the full screen: of about 5,500 compounds, about 2,000 (36%) were called active. Another 18% or so got no clear call; they are omitted. No stated cut-off is given here; in the data, active means normalized growth mostly below about 0.91 (no sharp cut-off); inconclusive means no clear call, values can overlap the other calls; inactive means mostly above about 0.92. The list shows a part of the results.

Assay: chemical genetic growth profiling, strain panel (AID 1159580);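 further: tested at 20 µM; growth read once vehicle control cultures reached saturation at 30 °C; 1 = growth at the plate median or of vehicle wells; lower values mean less growth of the strain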
Settings: S. cerevisiae deletion strains, growth OD

Measured: normalized growth

CC(=O)OCC1=C(C(=O)O)N2C(=O)[C@@H](NC(=O)CSc3ccncc3)[C@H]2SC1
inactive: locus YAL013W, strain DEP1, hits give low values 0.988 | locus YAL021C, strain ccr4, hits give low values 1.02 | locus YAL026C, strain drs2, hits give low values 1.02 | locus YAL030W, strain snc1, hits give low values 1 | locus YBL061C, strain skt5, hits give low values 1.04 | locus YBR009C, strain hhf1, hits give low values 1.01 | locus YBR021W, strain FUR4, hits give low values 1.02 | locus YBR023C, strain chs3, hits give low values 1.04 | locus YBR171W, strain sec66, hits give low values 1.02 | locus YBR229C, strain ROT2, hits give low values 0.95 | locus YBR231C, strain swc5, hits give low values 1.04 | locus YBR279W, strain paf1, hits give low values 1.03 | locus YCL011C, strain gbp2, hits give low values 1.01 | locus YCL016C, strain dcc1, hits give low values 1.02 | locus YCL029C, strain bik1, hits give low values 1 | locus YCL061C, strain MRC1, hits give low values 1.01 | locus YCL069W, strain vba3, hits give low values 1.02 | locus YCR088W, strain abp1, hits give low values 1.02 | locus YDL005C, strain med2, hits give low values 1.02 | locus YDL035C, strain GPR1, hits give low values 0.959 | locus YDL040C, strain nat1, hits give low values 1.02 | locus YDL074C, strain BRE1, hits give low values 1 | locus YDL101C, strain DUN1, hits give low values 0.988 | locus YDL185W, strain tfp1, hits give low values 0.966 | locus YDL192W, strain arf1, hits give low values 0.984 | locus YDR001C, strain nth1, hits give low values 1.02 | locus YDR069C, strain doa4, hits give low values 1.04 | locus YDR101C, strain arx1, hits give low values 0.976 | locus YDR137W, strain rgp1, hits give low values 1 | locus YDR159W, strain sac3, hits give low values 1.03 | locus YDR162C, strain NBP2, hits give low values 0.946 | locus YDR195W, strain ref2 1.03 | locus YDR297W, strain sur2, hits give low values 1.02 | locus YDR318W, strain mcm21, hits give low values 0.99 | locus YDR334W, strain swr1, hits give low values 1.01 | locus YDR335W, strain msn5, hits give low values 1.03 | locus YDR388W, hits give low values 0.988 | locus YDR392W, strain spt3, hits give low values 0.957 | locus YDR502C, strain sam2, hits give low values 0.998 | locus YEL003W, strain gim4, hits give low values 1.03 | locus YEL037C, strain rad23, hits give low values 1 | locus YEL061C, strain CIN8 (second series), hits give low values 1.05 | locus YEL061C, strain CIN8, hits give low values 0.99 | locus YER015W, strain faa2, hits give low values 1.01 | locus YER016W, strain bim1, hits give low values 1.03 | locus YER110C, hits give low values 0.991 | locus YER111C, strain swi4, hits give low values 0.997 | locus YER155C, strain BEM2 (second series), hits give low values 0.992 | locus YER155C, strain BEM2, hits give low values 0.994 | locus YER167W, strain BCK2, hits give low values 0.995 | locus YFR010W, strain ubp6, hits give low values 1.02 | locus YGL078C, strain dbp3, hits give low values 0.995 | locus YGL086W, strain mad1, hits give low values 0.981 | locus YGL167C, strain pmr1, hits give low values 1.03 | locus YGL173C, strain kem1, hits give low values 1.03 | locus YGL227W, strain vid30, hits give low values 1.01 | locus YGL240W, strain doc1, hits give low values 1.03 | locus YGL248W, strain PDE1, hits give low values 1.01 | locus YGL253W, strain hxk2, hits give low values 1.02 | locus YGR078C, strain PAC10, hits give low values 0.989 | locus YGR135W, strain pre9, hits give low values 1.04 | locus YGR252W, strain gcn5, hits give low values 1.02 | locus YHR013C, strain ard1, hits give low values 1.03 | locus YHR027C, strain rpn1, hits give low values 1.02 | locus YHR030C, strain SLT2, hits give low values 0.983 and 0.995 | locus YHR079C, strain IRE1 (second series), hits give low values 0.997 | locus YHR079C, strain IRE1, hits give low values 1.01 | locus YHR094C, strain hxt1, hits give low values 0.991 | locus YHR129C, strain ARP1, hits give low values 0.984 | locus YHR142W, strain chs7, hits give low values 1.03 | locus YHR200W, strain rpn10, hits give low values 0.984 | locus YIL066C, strain RNR3, hits give low values 0.969 | locus YIL073C, strain SPO22, hits give low values 1.03 | locus YIL125W, strain kgd1, hits give low values 0.984 | locus YIR030C, strain dcg1, hits give low values 0.993 | locus YJL092W, strain hpr5, hits give low values 1.02 | locus YJL095W, strain BCK1 (second series), hits give low values 1.02 | locus YJL095W, strain BCK1, hits give low values 1.05 and 0.991 | locus YJL115W, strain asf1, hits give low values 1.03 | locus YJL129C, strain trk1, hits give low values 1.01 | locus YJL134W, strain LCB3, hits give low values 0.991 | locus YJL154C, strain vps35, hits give low values 1.02 | locus YJL164C, strain tpk1, hits give low values 1.01 | locus YJL166W, strain qcr8, hits give low values 1.03 | locus YJL168C, strain set2, hits give low values 0.99 | locus YJL187C, strain SWE1 (second series), hits give low values 1 | locus YJL187C, strain SWE1, hits give low values 1.02
